PubChem BioAssay AID751 (NMMLSC, 2007)
The campaign covered roughly 24,000 compounds. About 40 (0.2%) were called active. The entries come from a sample that favours actives as a whole. A number with no mark means an inactive call.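 How the source made its calls: active means inhibition of disassembly above about 33% (limit read from the data); inconclusive means likely self-fluorescent, control bead median signal at least 40; inactive means the rest.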

Test system: 26S proteasome (yeast, GFP-tagged, ATP-dependent disassembly)
Experiment: blockers of yeast 26S proteasome breakdown – biochemical, bead-based flow cytometry, GFP-tagged proteasome, primary screen (AID 751);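 further: plate controls were ATP control with full disassembly for no effect and ATP-gamma-S intact proteasomes for full effect; higher percent means more bead fluorescence retained so stronger block of disassembly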
Conditions: anti-FLAG beads, stronger effect = higher value, concentration not given here

Row | SMILES | inhibition of disassembly
1 | COc1ccccc1N1CCN(C(CNC(=O)Oc2ccccc2)c2cccnc2)CC1 (stereo not given) | 19.4%
2 | CC(C)c1ccc(O)c(CN2CCN(c3ccccc3)CC2)c1 | 0.72%
3 | Cc1cccc(-n2c(C)nc3cc(C(=O)N4CCC5(CC4)OCCO5)ccc32)c1 | 1.69%
4 | CCOC(=O)C1=C(C)OC(N)=C(C(=O)OC)C12C(=O)Nc1ccc(Br)cc12 (stereo not given) | -0.24%
5 | O=C(NCC(c1cccnc1)N1CCN(c2ccccc2)CC1)Oc1ccccc1 (stereo not given) | 44.6% (active)
